The values that follow come from PubChem BioAssay (NCI).

“And” between values parts separate entries of the source, which are not always exact repeats. Equal values may be shown once. This is part of a sample that, as a whole, favours compounds with a hit. Of some 83,000 tested, about 20% had one in any assay.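 Single-dose data. Exposure time 48 hours. Values below 10 considered active.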 The source made the active and inactive calls.

Test systems include OVCAR-8 ovarian; OVCAR-5 ovarian; OVCAR-4 ovarian; SK-OV-3 ovarian; IGROV1 ovarian; OVCAR-3 ovarian; HS 578T breast; NCI/ADR-RES ovarian; RPMI-8226 leukemia.
What all share (assay): NCI-60 one-dose screen, 48 h (100 = growth as untreated, 0 = no growth, -100 = all killed)
Common to all, as to conditions: 10 µM unless noted

Take `CCC(C)(O)CCC(C)(O)CC` (stereo unspecified): the growth was 102% (inactive) in the test on OVCAR-8 ovarian; 114% (inactive) in the test on OVCAR-5 ovarian; 111% (inactive) in the test on OVCAR-4 ovarian; 99% (inactive) with SK-OV-3 ovarian; 103% (inactive) with IGROV1 ovarian; 107% (inactive) with OVCAR-3 ovarian. The growth was 108% (inactive) with HS 578T breast and 99.2% (inactive) in the test with NCI/ADR-RES ovarian.

`O=C(O)c1c2c(nc3ccccc13)Cc1ccccc1-2`: the growth with RPMI-8226 leukemia was 97% (inactive) and 84.1% (inactive); in the test with OVCAR-8 ovarian it was 96.3% (inactive) and 96.2% (inactive); with OVCAR-4 ovarian it was 116% (inactive) and 97.6% (inactive); in the test with SK-OV-3 ovarian, 99.7% (inactive) and 102% (inactive); in the test with IGROV1 ovarian, 121% (inactive) and 85.6% (inactive); with OVCAR-3 ovarian, 102% (inactive) and 95.6% (inactive). Moreover, the growth in the test with HS 578T breast is 94.1% (inactive) and 84.2% (inactive); in the test on NCI/ADR-RES ovarian, 107% (inactive) and 95.7% (inactive).

For the compound `COc1cc(C2c3cc4c(cc3C(OC(=O)C[n+]3ccccc3)C3COC(=O)C23)OCO4)cc(OC)c1OC` (stereo unspecified), the growth in the test with RPMI-8226 leukemia is 36.2% (inactive); in the test with OVCAR-8 ovarian, 14.7% (inactive); in the test on OVCAR-5 ovarian, 54% (inactive); in the test with OVCAR-4 ovarian, 41.5% (inactive); in the test with SK-OV-3 ovarian, 33% (inactive); in the test on IGROV1 ovarian, 16.5% (inactive). The results for the growth in the test with OVCAR-3 ovarian, in the test with HS 578T breast and with NCI/ADR-RES ovarian were -57.7% (active), 34.7% (inactive) and -3.91% (active), respectively.

Take `CN(C)C(=N)N=C(N)N`: the growth with RPMI-8226 leukemia is 92.2% (inactive); with OVCAR-8 ovarian it was 105% (inactive); in the test on OVCAR-4 ovarian, 96.3% (inactive) and 112% (inactive); in the test with SK-OV-3 ovarian, 106% (inactive) and 110% (inactive); in the test on IGROV1 ovarian it was 98.7% (inactive) and 128% (inactive); in the test with OVCAR-3 ovarian, 118% (inactive) and 113% (inactive). The growth with HS 578T breast was 144% (inactive); with NCI/ADR-RES ovarian, 105% (inactive) and 111% (inactive).

`CC(C)=NOC(C)C(=O)O` (stereo unspecified): the growth was 111% (inactive) with RPMI-8226 leukemia; 90.2% (inactive) in the test on OVCAR-8 ovarian; 115% (inactive) in the test with SK-OV-3 ovarian; 135% (inactive) in the test on IGROV1 ovarian; 114% (inactive) in the test with OVCAR-3 ovarian; 108% (inactive) in the test on HS 578T breast. The growth in the test on NCI/ADR-RES ovarian is 99.6% (inactive).

Take `O=P(O)(O)OC1C(OP(=O)(O)O)C(OP(=O)(O)O)C(OP(=O)(O)O)C(OP(=O)(O)O)C1OP(=O)(O)O.[Cu+2]` (stereo unspecified): the growth is 101% (inactive) in the test on RPMI-8226 leukemia; 76.8% (inactive) with OVCAR-8 ovarian; 114% (inactive) in the test with SK-OV-3 ovarian; 86.9% (inactive) in the test on IGROV1 ovarian; 123% (inactive) in the test with OVCAR-3 ovarian; 92.4% (inactive) in the test on HS 578T breast. Moreover, the growth with NCI/ADR-RES ovarian was 97.3% (inactive).

Consider `CCCC(=O)Oc1ccc2ccccc2c1`, for which the growth in the test with OVCAR-8 ovarian was 94.6% (inactive); in the test on OVCAR-4 ovarian, 105% (inactive); with SK-OV-3 ovarian it was 91.8% (inactive); in the test with IGROV1 ovarian, 106% (inactive); in the test with OVCAR-3 ovarian, 113% (inactive); with HS 578T breast it was 92.7% (inactive). Also, the growth in the test on NCI/ADR-RES ovarian is 102% (inactive).

On to `CC(=O)Oc1cc(C(C)C)c(OCCN(C)C)cc1C`, for which the growth in the test with OVCAR-8 ovarian is -70.9% (active) and 99% (inactive); in the test with OVCAR-5 ovarian, 92.7% (inactive); in the test on OVCAR-4 ovarian it was 111% (inactive) and 114% (inactive); with SK-OV-3 ovarian it was 115% (inactive) and 101% (inactive); with IGROV1 ovarian, 110% (inactive) and 112% (inactive); with OVCAR-3 ovarian, 125% (inactive) and 119% (inactive). The growth in the test on HS 578T breast is 99.2% (inactive) and 97.7% (inactive); with NCI/ADR-RES ovarian, 99.5% (inactive) and 111% (inactive).

Regarding `COc1ccc(COC=O)cc1`, the growth in the test with OVCAR-8 ovarian was 97.8% (inactive); with OVCAR-5 ovarian, 101% (inactive); in the test on OVCAR-4 ovarian, 107% (inactive); in the test on SK-OV-3 ovarian, 98.6% (inactive); with IGROV1 ovarian, 107% (inactive); in the test with OVCAR-3 ovarian it was 109% (inactive). Also, the growth in the test on HS 578T breast was 104% (inactive); with NCI/ADR-RES ovarian, 102% (inactive).

With `N#Cc1c[nH]n2ccnc12`, the growth is 112% (inactive) in the test with RPMI-8226 leukemia; 98.2% (inactive) with OVCAR-8 ovarian; 107% (inactive) with OVCAR-5 ovarian; 118% (inactive) in the test on OVCAR-4 ovarian; 95.3% (inactive) with SK-OV-3 ovarian; 93.1% (inactive) in the test with IGROV1 ovarian. For the same compound, the growth with OVCAR-3 ovarian was 110% (inactive); in the test on HS 578T breast, 117% (inactive); with NCI/ADR-RES ovarian, 105% (inactive).

For the compound `O=C(NC(CSSCC(NC(=O)OCc1ccccc1)C(=O)O)C(=O)O)OCc1ccccc1` (stereo unspecified), the growth is 64.7% (inactive) and 95.7% (inactive) in the test on RPMI-8226 leukemia; 79.5% (inactive) and 103% (inactive) in the test on OVCAR-8 ovarian; 90.9% (inactive) and 99.3% (inactive) in the test with OVCAR-5 ovarian; 68.3% (inactive) and 104% (inactive) with OVCAR-4 ovarian; 107% (inactive) and 83.5% (inactive) in the test with SK-OV-3 ovarian; 73.1% (inactive) and 106% (inactive) in the test with IGROV1 ovarian. Further, the growth in the test with OVCAR-3 ovarian is 97.7% (inactive) and 105% (inactive); in the test on HS 578T breast, 99.9% (inactive) and 104% (inactive); in the test with NCI/ADR-RES ovarian, 97.2% (inactive) and 101% (inactive).

For `CCCCCCCCCCCCCCCCC(=O)O`, the growth with RPMI-8226 leukemia was 99.4% (inactive); in the test with OVCAR-8 ovarian it was 103% (inactive); in the test with OVCAR-5 ovarian, 117% (inactive); in the test with OVCAR-4 ovarian it was 106% (inactive); in the test on SK-OV-3 ovarian, 116% (inactive); in the test on IGROV1 ovarian, 107% (inactive). For the same compound, the growth was 115% (inactive) in the test with OVCAR-3 ovarian, 100% (inactive) in the test with HS 578T breast and 100% (inactive) with NCI/ADR-RES ovarian.

For the compound `N#CC(=S)Nc1ccc(Cl)c(Cl)c1`, the growth in the test on RPMI-8226 leukemia was 19.7% (inactive); in the test with OVCAR-8 ovarian, 10.1% (inactive); with OVCAR-5 ovarian, 11% (inactive); in the test on OVCAR-4 ovarian, 22.6% (inactive); with SK-OV-3 ovarian, 7.19% (active); in the test with IGROV1 ovarian it was 19.5% (inactive). Besides, the growth in the test with OVCAR-3 ovarian is 7.39% (active); in the test with HS 578T breast it was -7.34% (active); in the test with NCI/ADR-RES ovarian it was 7.44% (active).

`CCC(=O)Oc1ccc(OCc2ccccc2)cc1`: the growth in the test on RPMI-8226 leukemia was 89.6% (inactive) and 90.6% (inactive); with OVCAR-8 ovarian, 87.7% (inactive) and 69.1% (inactive); with OVCAR-5 ovarian it was 113% (inactive) and 119% (inactive); in the test on SK-OV-3 ovarian, 105% (inactive) and 101% (inactive); in the test on IGROV1 ovarian, 92.8% (inactive) and 82% (inactive); with OVCAR-3 ovarian it was 95% (inactive) and 104% (inactive). Besides, the growth is 98.3% (inactive) and 97.3% (inactive) with HS 578T breast; 66.6% (inactive) and 65% (inactive) with NCI/ADR-RES ovarian.

For the compound `NC1=NC(c2ccccc2)N=C(Nc2ccccc2)N1` (stereo unspecified), the growth in the test with RPMI-8226 leukemia was 95.5% (inactive) and 130% (inactive); in the test on OVCAR-8 ovarian, 97.6% (inactive) and 101% (inactive); with OVCAR-5 ovarian it was 101% (inactive) and 94.7% (inactive); in the test on SK-OV-3 ovarian, 94.3% (inactive) and 67.6% (inactive); in the test on IGROV1 ovarian, 110% (inactive) and 111% (inactive); in the test on OVCAR-3 ovarian it was 9.87% (active) and -1.56% (active). Besides, the growth is 26.1% (inactive) and 42.4% (inactive) in the test with HS 578T breast; 111% (inactive) and 109% (inactive) in the test on NCI/ADR-RES ovarian.

Consider `CCOC(=N)c1ccc(C(=N)OCC)cc1`, for which the growth with RPMI-8226 leukemia was 109% (inactive); in the test with OVCAR-8 ovarian it was 105% (inactive); in the test on OVCAR-5 ovarian, 105% (inactive); with OVCAR-4 ovarian, 106% (inactive); with SK-OV-3 ovarian, 93.2% (inactive); in the test on IGROV1 ovarian, 111% (inactive). Moreover, the growth in the test on OVCAR-3 ovarian is 124% (inactive); in the test with HS 578T breast, 96.8% (inactive); in the test with NCI/ADR-RES ovarian it was 104% (inactive).
